From PubChem BioAssay AID1851 (National Center for Advancing Translational Sciences (NCATS), 2009)
Values joined by “and” are separate entries in the source; they are usually repeats but may differ in a detail not shown here. Equal entries are not always repeated. About 5,100 (32%) of roughly 16,000 compounds were called active. About 25% were inconclusive and are not listed. The list shows a part of the results. A number with no mark means an inactive call. Calls come from the whole dose curve; as a rule, active = well fitted curve in the direction sought with a large enough effect; inconclusive = small, poorly fitted or top-dose-only effect, or effect the other way; inactive = no such curve, though single readings can be large or run the other way.

target: Cytochrome P450 3A4 (Homo sapiens) (UniProt P08684); experiment: Cytochrome panel assay with activity outcomes; conditions: recombinant CYP, pro-luciferin dealkylation, luminescence, p450-cyp3a4; series mostly up to 57.1 µM
Sequence (P08684 whole entry, looked up): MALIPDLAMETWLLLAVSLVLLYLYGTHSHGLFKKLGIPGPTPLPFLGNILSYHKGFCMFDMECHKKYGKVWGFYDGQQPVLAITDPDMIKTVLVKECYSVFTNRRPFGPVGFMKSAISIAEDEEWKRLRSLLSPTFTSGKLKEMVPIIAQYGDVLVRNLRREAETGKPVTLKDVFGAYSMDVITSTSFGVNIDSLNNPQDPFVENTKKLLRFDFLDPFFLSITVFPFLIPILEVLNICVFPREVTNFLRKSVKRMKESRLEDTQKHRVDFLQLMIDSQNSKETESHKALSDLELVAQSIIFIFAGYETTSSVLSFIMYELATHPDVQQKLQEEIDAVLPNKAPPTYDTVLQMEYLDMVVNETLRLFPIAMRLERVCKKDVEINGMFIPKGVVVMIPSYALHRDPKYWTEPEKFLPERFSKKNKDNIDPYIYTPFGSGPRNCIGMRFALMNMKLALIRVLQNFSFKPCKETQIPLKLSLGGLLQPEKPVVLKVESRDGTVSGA
% is set by controls: 0 for no effect and ±100 for the full control effect.

SMILES	activity, negative = inhibition	AC50
Cn1c(=O)c2c(nc(NCCNc3nc4c(c(=O)n(C)c(=O)n4C)n3C)n2C)n(C)c1=O	8.34% [at 11.4 µM]	–
Cc1c(C)c2c(C)[nH]nc2oc1=O	4.7% [at 11.4 µM]	–
O=C(c1cc(C(F)(F)F)cc(C(F)(F)F)c1)N1CCC[C@@]2(CCN(c3ccncc3)C2)C1	–	6.31 µM (active)
Cc1ccc(-c2cc(C(=O)NCc3ccco3)c3ccccc3n2)s1	–	10 µM (active)
O=c1cc(-c2ccccc2)oc2cc(O)c(O)c(O)c12	–	31.6 µM (active)
CC(C)c1ccc2c(c1)C(c1ccc(N3CCOCC3)cc1)=NNC(c1cccs1)=N2	9.44% [at 2.29 µM]	–
CCOC(=O)Nc1nc(-c2ccccc2)c(C)s1	-11.6% [at 11.4 µM]	–
O=C(Nc1cc(-c2nc3ccccc3s2)ccc1Cl)c1ccc2c(c1)OCO2	–	2.24 µM (active)
O=C(O)c1ccc([N+](=O)[O-])c(P(=O)(O)O)c1	-2.76% [at 11.4 µM]	–
Cc1oc(C(C)(C)C)cc1C(=O)Nc1cccc(/C=C/C(=O)O)c1	–	inactive
N[C@@H](Cc1[nH]nc2ccccc12)C(=O)O	-7.68% [at 11.4 µM]	–
O=C(NNC(=S)Nc1ccccc1)c1ccco1	–	inactive
CN(C/C=C\c1ccccc1)Cc1cccc2ccccc12	–	inactive
O=C(/C=C/c1ccccc1)N/C(=C/c1ccccc1)C(=O)Nc1ccccc1O	–	14.1 µM (active)
Cc1onc(-c2ccccc2)c1C(=O)NCCc1c[nH]c2ccccc12	–	8.91 µM (active)
C[C@H](NC[C@H](O)CP(=O)(O)Cc1ccccc1)c1ccc(Cl)c(Cl)c1	–	inactive
CCOC(=O)C1=C(c2ccccc2)OC(N)=C(C#N)C1c1ccc(Cl)s1 (stereo not given)	–	inactive
O=C(Oc1ccccc1)N1CCC[C@@]2(CCN(c3ccncc3)C2)C1	–	12.6 µM (active)
N#Cc1cccc(-c2nc(NCc3cccnc3)c3ccccc3n2)c1	–	5.01 µM (active)
COC(=O)[C@@H]1CC[C@H](C)[C@@H](c2ccc(C)cc2)N1C(=O)c1ccc(/C=N\O[C@@H](C)c2cn([C@H](CO)Cc3ccccc3)nn2)cc1	–	1.26 µM (active) and 3.16 µM (active)
CN1CCc2c(c3ccccc3n2C)C1	–	inactive
O=C1C2[C@@H](c3ccccc3)N[C@@H](c3ccccc3)C1[C@H](c1ccccc1)N[C@H]2c1ccccc1	5.64% [at 11.4 µM]	–
C=CCNc1cnn(-c2ccc(C)cc2)c(=O)c1Cl	–	4.47 µM (active)
CO[C@@H]1COC(=O)CCC[C@@H](C)[C@H](OC)COC(=O)[C@H](Cc2ccccc2)NC(=O)C/C=C\[C@H]1C	–	3.98 µM (active)
Clc1ccc2c(c1)C=Nc1c(NCc3ccccc3)ncnc1O2	–	inactive
CC(=O)c1ccc(S(=O)(=O)NC(=O)NC2CCCCC2)cc1	-6.04% [at 25.6 µM]	–
O=C(O)/C=C\C(=O)NCc1ccccc1	–	inactive
CN(C)c1ccc(-c2cncnc2NCCN2CCOCC2)cc1	–	3.16 µM (active)

SMILES	activity, negative = inhibition	AC50
O=C(Nc1ccccc1)N(Cc1ccccc1)CC(O)C(F)(F)F (stereo not given)	–	inactive
O=C(/C=C/c1ccc(Br)cc1)NC1CCCCCC1	-12.6% [at 11.4 µM]	–
O=c1[nH]ncc2c3ccccc3n(Cc3ccccc3)c12	–	inactive
COC(=O)C1=C(C)NC(=O)NC1c1ccsc1 (stereo not given)	–	inactive
C=CCNC(=O)c1ccccc1Cl	–	inactive
CC(=O)Nc1ccnc(-c2cccnc2)n1	–	inactive
Cc1c(C(=O)N2CCCCCC2)nnn1-c1nonc1N	–	11.2 µM (active)
O=C(C[n+]1cccc(NC(=O)c2ccccc2)c1)c1ccc(NC(=O)c2ccccc2)cc1	9.66% [at 2.29 µM]	–
c1ccc2c(NC3CC3)nc(-c3ccoc3)nc2c1	–	3.98 µM (active)
CC(=O)OC[C@H]1O[C@@H](O/N=C\[C@@H](C)[C@H](OCc2ccccc2)C(C)C)[C@H](OC(C)=O)[C@@H](OC(C)=O)[C@H]1OC(C)=O	-74.7% [at 11.4 µM]	–
CN(C)CCCNc1c(C(=O)O)cnc2c1cnn2C	–	inactive
O=c1c(CCc2ccccc2)nc2cnc(Oc3cccc(Cl)c3)nc2n1C[C@H]1CCCO1	–	0.501 µM (active)
CCOC(=O)c1c(NC(=O)CCc2ccc(CC)o2)sc(C)c1C	–	12.6 µM (active)
COc1ccccc1CNC(=O)CSc1nc2nc(C)cc(C)n2n1	–	14.1 µM (active)
CC(C)OC(=O)c1cccc(C(=O)Oc2ccc(Br)cc2)n1	–	inactive
COCCn1c(=O)c(-c2ccc(Cl)cc2)nc2cnc(N3CCOCC3)nc21	–	inactive
CCC(=O)NC(NCC1CCCO1)C(Cl)(Cl)Cl (stereo not given)	–	inactive
CC(C)OC(=O)c1cc2c(OC[C@@H](O)CNC(C)(C)C)cccc2[nH]1	–	inactive
CN(C(=O)c1ccncc1)c1ccccc1	-11.8% [at 11.4 µM]	–
COCCn1c(=O)c(-c2ccc(Cl)cc2)nc2cnc(N(C)C)nc21	–	inactive
CCOC(=O)Nc1ccc(C(=O)NCC2CCCO2)cc1 (stereo not given)	–	inactive
Nc1ncnc2c1ncn2[C@@H]1CCCO1	–	inactive
CCC(=O)O[C@@H]1[C@H](C)O[C@H](O[C@H]2[C@@H](N(C)C)[C@H](O)[C@@H](O[C@@H]3[C@@H](CC=O)C[C@@H](C)[C@@H](O)/C=C\C=C/C[C@@H](C)OC(=O)C[C@@H](OC(=O)CC)[C@H]3OC)O[C@H]2C)C[C@]1(C)O	–	inactive
CCOC(=O)Cc1csc(NC(=O)c2c(-c3c(Cl)cccc3Cl)noc2C)n1	-21.4% [at 2.29 µM]	–
CC1(C)CCCN(C(=O)N2c3ccccc3Sc3ccccc32)C1	-13% [at 2.29 µM]	–
COC(=O)C/C=C\[C@@H](C)[C@@H](/C=N\OCC[C@H]1C=C[C@H](OC(C)=O)[C@@H](COC(C)=O)O1)NS(=O)(=O)c1ccc(C)cc1	–	3.98 µM (active)
C/C(=N/Nc1ccc2ccccc2n1)c1ccccc1O	–	3.16 µM (active)
